What was measured:
Settings in all cases: concentration: 1 μM, replicates: in singlicate; n = 1
[1] = system: CDC2L2
[2] = system: T1, CDC2L5
T1 construct: gene CDK13

[3] = system: T2, CDK11
T2 construct: gene CDK19

[4] = system: CDK2
[5] = system: CDK3
[6] = system: CDK4-cyclinD1
[7] = system: CDK4-cyclinD3
[8] = system: CDK4
[9] = system: CDK5
[10] = system: CDK7
[11] = system: CDK8
[12] = system: CDK9
[13] = system: CDKL1
[14] = system: CDKL2
[15] = system: CDKL3
[16] = system: CDKL5
[17] = system: CHEK1
[18] = system: CHEK2
[19] = system: CIT
[20] = system: CLK1
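Also: KINOMEscan kinase panel screen.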

SMILES	%Inh [1] [%]	%Inh [2] [%]	%Inh [3] [%]	%Inh [4] [%]	%Inh [5] [%]	%Inh [6] [%]	%Inh [7] [%]	%Inh [8] [%]	%Inh [9] [%]	%Inh [10] [%]	%Inh [11] [%]	%Inh [12] [%]	%Inh [13] [%]	%Inh [14] [%]	%Inh [15] [%]	%Inh [16] [%]	%Inh [17] [%]	%Inh [18] [%]	%Inh [19] [%]	%Inh [20] [%]
CNC(=O)c1ccccc1Nc1nc(Nc2ccc(N3CCOCC3)cc2)ncc1Cl.Cl [GSK1576028]	20	0	0	39	31	47	45	28	29	96.6	1	27	36	35	0	0	65	91.3	26	99.5
Cl.NC(=O)c1cccc(Nc2nccc(Nc3ccc(Oc4c(Cl)cccc4Cl)c(Cl)c3)n2)c1 [GW659009]	2	0	88	0	0	0	0	1	0	0	18	0	0	15	0	0	1	0	9	46
COc1ccc(-c2coc3ccc(-c4nnc(SCc5ccc(OC)c(C(F)(F)F)c5)o4)cc23)cc1	17	0	57	1	0	2	0	0	14	0	20	1	11	0	0	1	0	18	0	26
Nc1ncc(-c2ccc3nccc(-c4ccncc4)c3c2)cc1S(=O)(=O)N1CCOCC1 [GSK1627798]	0	0	40	1	6	0	47	0	0	72	4	0	0	4	0	0	0	0	7	63
O=C(Nc1n[nH]c2cc(-c3ccoc3)ccc12)C1CC1 [SB-738481]	0	29	0	76	51	14	3	0	17	71	11	2	18	87	10	50	0	6	0	23
CCCCc1nn2ncccc2c1-c1ccnc(Nc2ccc(N3CCN(C)CC3)cc2)n1 [GW684941]	7	0	19	0	9	63	53	46	0	34	26	0	22	99.3	66	0	0	13	30	8
O=C(Nc1cccc(-c2nn3ccccc3c2-c2ccnc(Nc3cccc(C(F)(F)F)c3)n2)c1)c1c(F)cccc1F [GSK292658]	0	99.3	0	0	1	0	0	0	0	6	14	0	0	24	0	0	10	0	44	23
O=C(Nc1cccc(-c2nn3ccccc3c2-c2ccnc(Nc3cccc(F)c3)n2)c1)c1c(F)ccc(F)c1Cl [GSK357952]	0	0	0	0	1	0	0	53	0	0	6	0	15	25	0	0	15	0	7	24

— paper PMC5540273 (PLoS ONE, 2017)
